This note sets out measurements from PubChem BioAssay.

The structures appear in SMILES notation.

In experiment [1] the target is Tumor necrosis factor receptor superfamily member 10B (Homo sapiens) (UniProt O14763). The experiment is described as follows: viability loss of caspase-8 NB7 cells with TRAIL – with/without TRAIL, luminescence panel, confirmation (AID 651596). As to conditions: NB7 neuroblastoma + caspase-8, TRAIL sensitization, NB7 Caspase-8, with TRAIL, mean of runs, at 10 µM, stronger effect = higher value.

Test in experiment [2]: as above
Conditions: NB7 neuroblastoma + caspase-8, without TRAIL, NB7 Caspase-8, without TRAIL, mean of runs, at 10 µM.

Tumor necrosis factor receptor superfamily member 10B (Homo sapiens), sequence (O14763 whole entry, looked up): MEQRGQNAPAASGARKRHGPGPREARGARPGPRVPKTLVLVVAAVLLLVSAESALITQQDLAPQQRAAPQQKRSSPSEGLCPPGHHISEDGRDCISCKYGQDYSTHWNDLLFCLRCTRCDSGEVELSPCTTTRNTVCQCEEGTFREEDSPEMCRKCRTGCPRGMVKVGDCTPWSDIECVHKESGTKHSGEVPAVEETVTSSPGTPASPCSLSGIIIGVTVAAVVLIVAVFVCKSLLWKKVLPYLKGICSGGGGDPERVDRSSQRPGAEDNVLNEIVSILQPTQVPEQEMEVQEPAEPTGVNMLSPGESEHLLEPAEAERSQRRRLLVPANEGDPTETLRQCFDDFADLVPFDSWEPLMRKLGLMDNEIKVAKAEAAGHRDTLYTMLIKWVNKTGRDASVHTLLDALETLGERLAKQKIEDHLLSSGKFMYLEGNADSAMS

For the compound `CCOC(=O)NC(=O)CSc1nc(C)cc(C)c1C#N`, the activity was 71% in experiment [1] and 61.4% in experiment [2].

Take `COc1ccc(S(=O)(=O)N2CCC(C(=O)NCCC3=CCCCC3)CC2)cc1C`: the results for the activity in experiment [1] and in experiment [2] were 13.8% and 22.2%, respectively.

For `Nc1ccc(C(=O)Nc2nc3ccccc3s2)cc1`, the activity came out at 44.8% in experiment [1] and 41% in experiment [2].

Take `CCCCCN=Cc1c(C)[nH]n(-c2nc3ccccc3s2)c1=O`: the figures for the activity in experiment [1] and in experiment [2] were 95.5% and 95.9%, respectively.

With `COc1ccccc1NC(CC(=O)c1ccccc1)C(=O)OCC(=O)c1ccc(C)cc1` (stereo unspecified), the activity in experiment [1] stood at 65%; in experiment [2] it was 69%.

As to `Clc1ccc(-c2nnc(SCc3ccon3)o2)c(Cl)c1`, the activity in experiment [1] worked out at 51.8%; in experiment [2], 58.7%.

For `O=C1C(=Cc2ccc(F)cc2)CCc2ccccc21`, the results for the activity in experiment [1] and in experiment [2] were 82.8% and 76.7%, respectively.

Turning to `Cc1ccc2nc(-c3ccccn3)oc2c1`, the activity was 75.3% in experiment [1] and 64.1% in experiment [2].

For the compound `Cc1ccc2nc(-c3cccc(N)c3)[nH]c2c1`, the results for the activity in experiment [1] and in experiment [2] were 71.5% and 59.6%, respectively.

Take `O=C(CCl)N(c1ccccc1)C1CCCCC1`: the results for the activity in experiment [1] and in experiment [2] were 99.4% and 99.8%, respectively.

As to `Clc1ccc(CN2CCc3c([nH]c4ccccc34)C2)cc1Cl`, the figures for the activity in experiment [1] and in experiment [2] were -9.62% and -14.6%, respectively.

`CCOC(=O)c1c(CSC(=N)N)n(-c2ccc(C)cc2)c2cc(Br)c(OC(C)=O)cc12`: the activity in experiment [1] worked out at 90.7%; in experiment [2] it was 81.3%.

Turning to `O=C(NCc1cc(C(F)(F)F)ccc1Cl)c1cccc2c1C(=O)c1ccc(N3CCC(N4CCCCC4)CC3)cc1S2(=O)=O`, the figures for the activity in experiment [1] and in experiment [2] were 93% and 93.6%, respectively.

For `C=C(C)c1nc(Oc2ccccc2)nc(Oc2ccccc2)n1`, the activity stood at 77% in experiment [1] and 77.6% in experiment [2].

Take `C/C(=N\Nc1nc2ccccc2[nH]1)c1ccc(N2CCOCC2)cc1`: the results for the activity in experiment [1] and in experiment [2] were 80.9% and 74.9%, respectively.

Consider `COc1ccc(C(=O)c2c[nH]c3ccccc23)cc1`, for which the results for the activity in experiment [1] and in experiment [2] were 45.4% and 26.6%, respectively.

Turning to `COc1ccc(S(=O)(=O)N2CCN(c3ccc4nnc(-c5ccccc5)n4n3)CC2)cc1`, the activity in experiment [1] was determined as 58%; in experiment [2] it was 66.5%.

As to `Cc1cccc(/C(N)=N/OC(=O)c2ccoc2C)c1`, the activity in experiment [1] amounted to 90.8%; in experiment [2] it was 91.8%.

As for `O=C(Nc1ccccc1NC(=O)c1c(F)c(F)c(F)c(F)c1F)c1c(F)c(F)c(F)c(F)c1F`, the activity in experiment [1] amounted to 90.2%; in experiment [2], 96.2%.

For the compound `Cc1cc(C)cc(NS(=O)(=O)c2ccc3[nH]cc(C(=O)NCc4ccco4)c(=O)c3c2)c1`, the activity was 80% in experiment [1] and 85.3% in experiment [2].

As to `CC(C)(C)C1CCc2sc(C(=O)NNC(=O)CCl)cc2C1` (stereo unspecified), the activity in experiment [1] was 98.8%; in experiment [2] it was 95.6%.

As for `O=C(Nc1ncc(Cc2ccccc2)s1)c1cccs1`, the results for the activity in experiment [1] and in experiment [2] were 74.1% and 75%, respectively.

`CCOc1ccc(C(=O)O/N=C(\N)c2ccccn2)cc1OCC`: the activity is 82.3% in experiment [1] and 88.9% in experiment [2].

Take `COc1cccc2oc3ccc(C#Cc4ccccn4)cc3c(=O)c12`: the figures for the activity in experiment [1] and in experiment [2] were 71.8% and 87.5%, respectively.

As to `Cc1ccc(-c2cc3onc(-c4ccccc4)c3c(=O)n2C)cc1`, the activity in experiment [1] amounted to 75%; in experiment [2], 72.3%.

As for `CCCCCCCCCCCCCCCC[n+]1ccc(C(N)=O)cc1`, the activity in experiment [1] came out at 92.1%; in experiment [2], 88.5%.

For the compound `CC(C)(C)OC(=O)NCCCC[C@H](NC(=O)c1[nH]cnc1C(=O)N[C@@H](Cc1ccccc1)C(=O)OC(C)(C)C)C(=O)OC(C)(C)C`, the activity was 84% in experiment [1] and 64.7% in experiment [2].

Take `COc1ccc(C(=O)Nc2cccc(OC)c2)cc1`: the activity amounted to 56.9% in experiment [1] and 53.9% in experiment [2].
